From PubChem BioAssay (NCI)
The panel holds about 83,000 compounds, 20% with a hit somewhere; the sample as a whole holds those more often.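 Step 1: grow cells in 96-well plates. Step 2: add test compound at a single concentration. Step 3: incubate 48 h. Step 4: record percent growth.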 A number with no mark means an inactive call. The source made the active and inactive calls. The calls were made as follows: active = growth percent below 10; inactive = the rest.

Columns and labels:
Assay in all cases: NCI-60 one-dose screen, 48 h (100 = growth as untreated, 0 = no growth, -100 = all killed)
Conditions in all cases: 10 µM unless noted
HCT-15 colon = test system: HCT-15 colon
HT29 colon = test system: HT29 colon
SNB-75 CNS = test system: SNB-75 CNS
SNB-19 CNS = test system: SNB-19 CNS
U251 CNS = test system: U251 CNS
PC-3 prostate = test system: PC-3 prostate
SK-MEL-5 melanoma = test system: SK-MEL-5 melanoma
UACC-62 melanoma = test system: UACC-62 melanoma
LOX IMVI melanoma = test system: LOX IMVI melanoma
SK-MEL-28 melanoma = test system: SK-MEL-28 melanoma

Structure (SMILES) | growth (HCT-15 colon) | growth (HT29 colon) | growth (SNB-75 CNS) | growth (SNB-19 CNS) | growth (U251 CNS) | growth (PC-3 prostate) | growth (SK-MEL-5 melanoma) | growth (UACC-62 melanoma) | growth (LOX IMVI melanoma) | growth (SK-MEL-28 melanoma)
O=C(OCc1ccc2c(Cl)cc(Cl)c(O)c2n1)n1cncn1 | 19.3% | 72.6% | 44.9% | 30.5% | 16.3% | 42.5% | 15.4% | -3.18% (active) | 9.57% (active) | 35.5%
COC1=CC(c2ccc[nH]2)=N/C1=C\c1[nH]c(C)c(C(=O)OCc2ccccc2)c1C | -35.4% (active) | -19.4% (active) | -21.4% (active) | 18.5% | -47% (active) | 10.4% | -99.5% (active) | -52.6% (active) | -90.6% (active) | -59.4% (active)
CC(C)CCNC(=O)Cn1cccc(NC(=O)OCc2ccccc2)c1=O | 111% | 108% | 79.9% | 103% | 101% | 92.3% | 96.1% | 111% | 89.8% | 98.8%
N#Cc1c(-c2cccs2)cc(-c2cccnc2)[nH]c1=O | 102% | 111% | 102% | 98.1% | 96.9% | 101% | 102% | 95.5% | 97.5% | 104%
C=CCn1c(SCC(=O)Nc2ccc(C(=O)/C=C/c3cc4cc(OC)ccc4nc3Cl)cc2)nnc1-c1ccc(Br)cc1 | 84.2% | 73.8% | 74.8% | 78.4% | 82.5% | 68.2% | 82.9% | 72.9% | 82.6% | 99.9%
CC1=Nc2cnc(Nc3ccc(OCCN4CCCC4)cc3)nc2Nc2ccccc21 | 33.9% | 60.9% | 20.1% | 91.1% | 80.9% | 61.7% | 71.6% | 84.3% | 52.2% | 94%
O=C(CN1C(=O)CCC1=O)Nc1ncc(Cc2ccc(F)cc2)s1 | 102% | 106% | 94.3% | 96.3% | 97.5% | 92.4% | 99.6% | 92.1% | 94.3% | 106%
Cc1cc2c([nH]1)CSc1cc(S(=O)(=O)c3ccccc3)c(=O)[nH]c1-2 | 17.7% [100 µM] | 10.5% [100 µM] | 20% [100 µM] | 37.4% [100 µM] | 15.5% [100 µM] | 23% [100 µM] | -36.7% [100 µM] (active) | 19.1% [100 µM] | 12.1% [100 µM] | 17.9% [100 µM]
C=CC(=O)NCc1ccc(Nc2nccc(-c3ccc(N4CCCC4)c(C#N)c3)n2)cc1 | 19.7% | 7.08% (active) | 20.3% | 58.6% | 38.1% | 32.4% | 35.7% | 33.8% | 47.2% | 45.5%
N#Cc1nn(-c2cc(=O)[nH]c3ccc(Cl)cc23)c(N)c1C#N | 108% | 101% | 113% | 98.8% | 103% | -87.3% (active) | 102% | 81.9% | 96.6% | 104%
O=C1N(Cc2ccccc2Cl)c2ccccc2C12NN=C(c1cccc(Cl)c1)S2 (stereo not given) | 0.214% (active) | 94.4% | 16.7% | 20.9% | -30% (active) | -64.3% (active) | 14.5% | -44.3% (active) | -19.4% (active) | 7.1% (active)
CC1(C)CC2=C3C=C[C@@H]4[C@@]5(C)CCC(=O)C(C)(C)[C@@H]5CC[C@@]4(C)[C@]3(C)CC[C@@]2(C(=O)O)CC1=O | 57.2% | 50.4% | 10% | 96.5% | 61.2% | 74.3% | 55.2% | 64% | 87.2% | 46.5%
O=C1/C(=C/c2ccc(F)cc2)COc2ccc(O)c(O)c21 | -27.7% (active) | 13.5% | 26.9% | 33.4% | 1.66% (active) | -0.716% (active) | 56.3% | 7.26% (active) | -85.2% (active) | 44.1%
CC(C)N1CCN(Cc2ccc3c(NNC(=O)c4ccccc4)nc4cc(F)ccc4n23)CC1 | 31.7% | 31.3% | 54.7% | 29.7% | 17% | 36.9% | -8.08% (active) | 7.2% (active) | 6.12% (active) | 29.5%
CC1(C)CCC(S(=O)(=O)c2ccc3c(c2)/C(=N\O)c2cc(S(=O)(=O)N4CCC(O)(c5cccc(C(F)(F)F)c5)CC4)ccc2-3)CC1 | 16.3% | -80.1% (active) | -98.2% (active) | -81.9% (active) | -98.6% (active) | -71.5% (active) | -92.7% (active) | -84.9% (active) | -86.1% (active) | -71.7% (active)
COc1ccc(C2c3sc4c(F)cccc4c3Oc3nc[nH]c(=O)c32)cc1 (stereo not given) | 74.9% | 107% | 88.2% | 79% | 89.7% | 65.8% | 75.4% | 60.1% | 82.9% | 92.6%
CCOC(=O)C1=NN(c2ccccc2)C(=O)/C1=C\N1C(=O)CC(=O)NC1=S | 105% | 99.7% | 10.6% | 97.4% | 91% | 96.4% | 99.6% | 87.5% | 93.7% | 114%
O=C(N/N=C/c1ccc(F)cc1)c1ccc(C(F)(F)F)nc1Nc1cccc(C(F)(F)F)c1 | 0.43% (active) | 1.2% (active) | 0.243% (active) | 18.4% | -41% (active) | -1.21% (active) | -30.6% (active) | -6.64% (active) | -23.7% (active) | 12.7%
COC(=O)c1cc(-c2ccccc2)[nH]c1N/N=C/c1c(Cl)cccc1Cl | 15% | -8.44% (active) | 0.903% (active) | 13.6% | 12.1% | 5.23% (active) | 16.8% | 42.4% | 21% | 11.4%
CSc1nc2sc3c(c2c(=O)n1-c1ccc([N+](=O)[O-])cc1)CCCCC3 | 94.6% | 92.6% | 89.7% | 86% | 84.5% | 85.5% | 96.4% | 87.1% | 94.7% | 105%
O=S(=O)(NCCCNc1nccc(-c2c(-c3ccc(F)c(O)c3)nc3occn23)n1)c1ccccc1 | 103% | 73.6% | 96.8% | 113% | 99.7% | 79.1% | 63% | 10.7% | 39.6% | 24.7%
Cc1cccc(N2CCN(CC(O)COc3ccc(Cl)cc3)CC2)c1 (stereo not given) | 97.4% | 114% | 104% | 98.3% | 95.7% | 91.9% | 97.4% | 96.4% | 97.6% | 117%
Cc1ccc2c(n1)C(=O)c1[nH]c3ccccc3c1C2=O | 18.8% | 26.6% | -37.8% (active) | 46.9% | 40.9% | 35.3% | -94% (active) | -64.2% (active) | 16.4% | 78.6%
COCCNC(=O)c1ccc(-c2nc3ccc4[nH]ncc4c3c3c2CCCC3)cc1 | 19.3% | 44.5% | -6.65% (active) | 67.7% | 43.4% | 34.8% | 44.8% | 21.4% | 29.1% | 39.6%
NC(=O)CCC(C(=O)O)N1C(=O)c2ccc(O)cc2C1=O (stereo not given) | 101% | 119% | 128% | 110% | 100% | 98.6% | 107% | 111% | 97.2% | 124%
CC1(c2ccccc2O)NN=C(/N=C/c2cccc([N+](=O)[O-])c2)N1C(Cc1c[nH]c2ccccc12)C(=O)O (stereo not given) | 98.7% | 102% | 92.3% | 96.9% | 96.1% | 76.9% | 93% | 77.6% | 90.5% | 106%
